Measured values taken from PubChem BioAssay (Tox21).
Several values for one entry are separate records, joined by “and”; a condition that tells them apart may be missing. Equal entries are not always repeated. Records with an inconclusive call do not appear. Activity calls are given as the source filed them. Unless noted, calls follow the shape of the full dose curve.

Tests used:
[1] = Nuclear factor erythroid 2-related factor 2/antioxidant responsive element (Nrf2/ARE) small molecule agonists: qHTS cell viability counter screen in human keratinocytes (AID 1919968; active = well fitted curve in the direction sought with a large enough effect in the repeat runs; an effect the other way counts as inactive or inconclusive; also: nearly all actives have a fitted effect of over 55% in size; also: potency is read from the fitted curve at half-maximal effect)
In short: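 In human HaCaT keratinocytes stably expressing an ARE-driven luciferase, compound exposure lasted 23 h at 37 C under 5% CO2. Viable cells are quantified with a protease-based fluorogenic reagent (CellTiter-Fluor) read 1 h after addition.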

[2] = molecular target: KiSS-1 receptor (Homo sapiens) (UniProt Q969F8); assay: Human kisspeptin (KISS1R) small molecule agonists, calcium flux assay in KISS1R-HEK293 cells (AID 1920064; active = well fitted curve in the direction sought with a large enough effect in the repeat runs; an effect the other way counts as inactive or inconclusive)
In short: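 Concentration-response testing used 15 concentrations in triplicate on human KISS1R-expressing HEK293 cells. Calcium-dependent fluorescence (Ex/Em 480/540) was followed kinetically for 3 min after compound transfer.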

[3] = G protein-coupled receptor (GPCR) small molecule agonists, calcium flux assay: HEK293 wild type cell line counter screen (AID 1920065)
In short: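 Fluorescence intensity signals activation. After overnight (18 h) culture and a 1 h calcium dye load at 37 C, compounds are added by pin tool and the plate read at 480/540 nm for 3 min in 1 s steps.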

[4] = p53 small molecule agonists, cell-based qHTS assay with human liver microsomes (AID 1963577)
In short: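 p53RE-bla reporter cells were pre-incubated 5 h at 37 C, then treated with compounds plus human liver microsomes (0.5 mg/mL final) and NADPH (0.5 mg/mL final) for 16 h at 37 C. Beta-lactamase activity was read by LiveBLAzer fluorescence after 2 h at room temperature.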

[5] = p53 small molecule agonists, cell-based qHTS assay with rat liver microsomes (AID 1963578)
In short: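 p53RE-bla cells were exposed to compounds together with rat liver microsomes (0.5 mg/mL final) and NADPH (0.5 mg/mL final) for 16 h at 37 C, then read by LiveBLAzer beta-lactamase fluorescence after 2 h at room temperature.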

[6] = p53 small molecule agonists, cell-based qHTS assay with human liver microsomes: qHTS cell viability counter screen (AID 1963579); also: nearly all actives have a fitted effect of over 45% in size; also: potency is read from the fitted curve at half-maximal effect
In short: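 p53RE-bla cells (4,000/well) were pre-incubated 5 h at 37 C, then given compounds in DMSO plus human liver microsomes (0.5 mg/mL final) and NADPH (0.5 mg/mL final) for 16 h at 37 C. Viability was read by CellTiter-Glo luminescence.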

[7] = p53 small molecule agonists, cell-based qHTS assay with rat liver microsomes: qHTS cell viability counter screen (AID 1963580); also: nearly all actives have a fitted effect of over 45% in size; also: potency is read from the fitted curve at half-maximal effect
In short: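 After the beta-lactamase ratio was read, CellTiter-Glo was added to the same wells and luminescence measured at 30 min; cells had been treated 16 h at 37 C with compounds, rat liver microsomes and NADPH (0.5 mg/mL final each).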

[8] = p53 small molecule agonists, cell-based qHTS assay: qHTS cell viability counter screen (AID 1963581); also: nearly all actives have a fitted effect of over 45% in size; also: potency is read from the fitted curve at half-maximal effect
In short: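 Luminescence from CellTiter-Glo, reflecting ATP content, serves as the cytotoxicity measure; it is taken after the 2 h reporter substrate step in HCT-116 p53RE-bla cells dosed for 16 h at 37 C.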

[9] = p53 small molecule agonists, cell-based qHTS assay (AID 1963582; active = well fitted activation curve with a large enough effect in the signal ratio in the repeat runs, not every such curve was filed as active; the % refers to the signal ratio)
In short: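 After plating, p53RE-bla cells sat 5 h in the incubator; compounds or DMSO vehicle were pinned in; a 16 h incubation at 37 C followed; FRET substrate was added and, 2 h later at RT, fluorescence was measured.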

[10] = molecular target: 5-hydroxytryptamine receptor 2A (Homo sapiens) (UniProt P28223); assay: 5-hydroxytryptamine receptor 2A (HTR2A) small molecule antagonists, cell-based qHTS assay (AID 1963586); also: nearly all actives have a fitted effect of over 45% in size
In short: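 CHO cells stably expressing human HTR2A were plated for 18 h at 37 C, then loaded with calcium dye for 1 h. Compounds were preincubated 5 min at room temperature before DOI (4 nM solution) was added. Kinetic fluorescence was read for 3 min.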

[11] = molecular target: 5-hydroxytryptamine receptor 2A (Homo sapiens) (UniProt P28223); assay: 5-hydroxytryptamine receptor 2A (HTR2A) small molecule agonists, cell-based qHTS assay (AID 1963587); also: nearly all actives have a fitted effect of over 30% in size; also: potency is read from the fitted curve at half-maximal effect
In short: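 CHO cells stably expressing human HTR2A, plated 18 h, loaded with calcium dye 1 h at 37 C. Agonist mode: compounds added and intracellular calcium fluorescence recorded kinetically for 2 min at 1 sec intervals.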

[12] = molecular target: Muscarinic acetylcholine receptor M1 (Homo sapiens) (UniProt P11229); assay: Cholinergic receptor muscarinic 1 (CHRM1) small molecule antagonists, cell-based qHTS assay (AID 1963588); also: nearly all actives have a fitted effect of over 40% in size
In short: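 Compounds were tested at 15 concentrations in three independent runs. Dye-loaded CHRM1-CHO cells were exposed 5 min at room temperature before stimulation by acetylcholine added at 50nM. Intracellular calcium was read kinetically on FDSS for 3 min.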

[13] = molecular target: Muscarinic acetylcholine receptor M1 (Homo sapiens) (UniProt P11229); assay: Cholinergic receptor muscarinic 1 (CHRM1) small molecule agonists, cell-based qHTS assay (AID 1963589); also: nearly all actives have a fitted effect of over 35% in size; also: potency is read from the fitted curve at half-maximal effect
In short: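 Fluorescent calcium dye reports M1 activation in stably transfected CHO cells. Compounds, 15 concentrations, added after 1 h dye loading at 37 C; kinetic reading at 1 sec intervals.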

[14] = cAMP Responsive Elements (CRE) small molecule agonists, cell-based qHTS assay (AID 1963590)
In short: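 Compound exposure lasted 3 h at 37 C/5% CO2 in CRE-bla HEK 293T cells grown in assay medium with 10% dialyzed FBS and 25 mM HEPES. Reporter signal came from LiveBLAzer B/G FRET substrate, 2 h, room temperature.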

[15] = cAMP Responsive Elements (CRE) small molecule antagonists, cell-based qHTS assay (AID 1963591; active = well fitted inhibition curve with a large enough effect in the signal ratio in the repeat runs, not every such curve was filed as active; the % refers to the signal ratio)
In short: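 Stimulation used NKH477 at a final 0.25 uM for 3 h in compound-treated CRE-bla HEK293T cells, seeded 18 h beforehand. Reporter activity was measured with LiveBLAzer B/G FRET substrate after 2 h at room temperature.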

[16] = molecular target: Beta-2 adrenergic receptor (Homo sapiens) (UniProt P07550); assay: Adrenergic beta2 receptor (ADRB2) small molecule antagonists, cell-based qHTS assay (AID 1963592); also: nearly all actives have a fitted effect of over 50% in size; also: potency is read from the fitted curve at half-maximal effect
In short: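 Assay format: CHO-ADRB2 cells, 18-20hr seeding at 37C/5% CO2, then compound plus 1nM isoproterenol agonist mix for 0.5hr RT. Homogeneous time-resolved fluorescence cAMP detection after 1hr, expressed as 665/615 nm ratio.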

[17] = molecular target: Beta-2 adrenergic receptor (Homo sapiens) (UniProt P07550); assay: Adrenergic beta2 receptor (ADRB2) small molecule agonists, cell-based qHTS assay (AID 1963593);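 also: CHO cells stably overexpressing human ADRB2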
In short: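 CHO cells stably over-expressing ADRB2 were plated overnight at 37C, then dosed with compounds plus a stimulation mix containing 100uM IBMX and 25uM Ro-20-1724 for 0.5hr at room temperature. cAMP was measured by HTRF competition, 1hr.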

[18] = molecular target: D(2) dopamine receptor (Homo sapiens) (UniProt P14416); assay: Dopamine D2 receptor (DRD2) small molecule agonists, cell-based qHTS assay (AID 1963594); also: nearly all actives have a fitted effect of over 35% in size
In short: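 HEK293 cells stably expressing human DRD2, pre-treated with PDE inhibitor Ro20-1724 (0.1 mM final) and compound 10 min at room temperature, then stimulated with NKH477 (200nM […]) for 30 min. cAMP read by HTRF (665/620 nm).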

[19] = molecular target: D(2) dopamine receptor (Homo sapiens) (UniProt P14416); assay: Dopamine D2 receptor (DRD2) small molecule antagonists, cell-based qHTS assay (AID 1963595; active = well fitted inhibition curve with a large enough effect in the signal ratio in the repeat runs, with a control signal flat; the % refers to the signal ratio; also: potency is read from the fitted curve at half-maximal effect)
In short: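 Cells were plated and grown for 24 h at 37 °C. Ro20-1724 (0.1 mM final) went in first, then compound for 10 min. NKH477 (200 nM) with quinpirole (12 nM) followed for 30 min at RT, then HTRF detection reagents for 1 h.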

[20] = molecular target: Gonadotropin-releasing hormone receptor (Homo sapiens) (UniProt P30968); assay: Human gonadotropin-releasing hormone receptor (GnRHR) small molecule agonists, calcium flux assay in GnRHR-HEK293 cells (AID 1920063); also: nearly all actives have a fitted effect of over 35% in size; also: potency is read from the fitted curve at half-maximal effect
In short: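 Intracellular calcium rise is the read-out: engineered human GnRHR HEK293 cells, dye-loaded, are exposed to DMSO-dissolved compounds and fluorescence at Ex/Em 480/540 is tracked for 3 min.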
% is scaled to controls: 0 for no effect and ±100 for the full control effect.

Muscarinic acetylcholine receptor M1 (Homo sapiens), sequence (P11229 whole entry, looked up): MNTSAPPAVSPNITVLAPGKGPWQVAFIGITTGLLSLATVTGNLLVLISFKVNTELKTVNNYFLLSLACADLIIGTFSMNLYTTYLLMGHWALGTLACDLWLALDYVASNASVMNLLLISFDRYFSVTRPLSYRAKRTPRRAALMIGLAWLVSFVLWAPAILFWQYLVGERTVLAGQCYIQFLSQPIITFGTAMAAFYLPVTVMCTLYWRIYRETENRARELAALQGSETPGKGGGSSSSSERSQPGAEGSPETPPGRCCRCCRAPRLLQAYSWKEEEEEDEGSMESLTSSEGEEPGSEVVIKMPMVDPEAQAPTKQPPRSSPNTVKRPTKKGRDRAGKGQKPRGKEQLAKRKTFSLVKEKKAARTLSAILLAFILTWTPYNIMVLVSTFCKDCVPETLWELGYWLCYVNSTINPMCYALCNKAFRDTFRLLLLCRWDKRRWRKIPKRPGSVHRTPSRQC
D(2) dopamine receptor (Homo sapiens), sequence (P14416 whole entry, looked up): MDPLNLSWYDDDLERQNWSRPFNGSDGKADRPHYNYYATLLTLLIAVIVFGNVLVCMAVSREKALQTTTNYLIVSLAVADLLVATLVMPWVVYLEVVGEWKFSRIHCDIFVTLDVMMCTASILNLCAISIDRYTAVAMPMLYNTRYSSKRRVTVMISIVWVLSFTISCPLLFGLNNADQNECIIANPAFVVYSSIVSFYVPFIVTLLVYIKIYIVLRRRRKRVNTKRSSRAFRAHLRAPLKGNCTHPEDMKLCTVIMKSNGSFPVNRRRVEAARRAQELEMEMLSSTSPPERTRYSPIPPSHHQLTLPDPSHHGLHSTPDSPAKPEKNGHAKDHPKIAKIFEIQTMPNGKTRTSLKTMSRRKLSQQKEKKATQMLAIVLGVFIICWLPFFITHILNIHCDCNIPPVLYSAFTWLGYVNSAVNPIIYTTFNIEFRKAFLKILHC
Gonadotropin-releasing hormone receptor (Homo sapiens), sequence (P30968 whole entry, looked up): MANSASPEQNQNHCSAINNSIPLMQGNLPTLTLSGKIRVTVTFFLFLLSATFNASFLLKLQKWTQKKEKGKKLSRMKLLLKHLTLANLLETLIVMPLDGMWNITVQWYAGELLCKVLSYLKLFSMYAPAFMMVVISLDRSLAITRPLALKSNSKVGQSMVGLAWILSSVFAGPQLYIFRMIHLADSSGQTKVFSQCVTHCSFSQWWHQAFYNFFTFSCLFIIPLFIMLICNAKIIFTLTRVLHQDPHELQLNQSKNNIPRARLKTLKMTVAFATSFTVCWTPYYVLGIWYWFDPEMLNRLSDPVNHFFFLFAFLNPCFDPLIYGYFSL
Beta-2 adrenergic receptor (Homo sapiens), sequence (P07550 whole entry, looked up): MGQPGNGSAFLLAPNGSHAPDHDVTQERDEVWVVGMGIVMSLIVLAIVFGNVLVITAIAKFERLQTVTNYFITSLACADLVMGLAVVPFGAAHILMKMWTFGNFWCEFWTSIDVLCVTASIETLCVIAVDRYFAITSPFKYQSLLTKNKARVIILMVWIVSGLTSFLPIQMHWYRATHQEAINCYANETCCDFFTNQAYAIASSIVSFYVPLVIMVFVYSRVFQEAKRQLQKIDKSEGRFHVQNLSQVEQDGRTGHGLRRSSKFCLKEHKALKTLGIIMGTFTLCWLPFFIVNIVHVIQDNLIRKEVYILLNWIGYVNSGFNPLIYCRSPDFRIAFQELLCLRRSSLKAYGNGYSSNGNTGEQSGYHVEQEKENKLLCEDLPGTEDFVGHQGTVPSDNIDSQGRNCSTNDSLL
5-hydroxytryptamine receptor 2A (Homo sapiens), sequence (P28223 whole entry, looked up): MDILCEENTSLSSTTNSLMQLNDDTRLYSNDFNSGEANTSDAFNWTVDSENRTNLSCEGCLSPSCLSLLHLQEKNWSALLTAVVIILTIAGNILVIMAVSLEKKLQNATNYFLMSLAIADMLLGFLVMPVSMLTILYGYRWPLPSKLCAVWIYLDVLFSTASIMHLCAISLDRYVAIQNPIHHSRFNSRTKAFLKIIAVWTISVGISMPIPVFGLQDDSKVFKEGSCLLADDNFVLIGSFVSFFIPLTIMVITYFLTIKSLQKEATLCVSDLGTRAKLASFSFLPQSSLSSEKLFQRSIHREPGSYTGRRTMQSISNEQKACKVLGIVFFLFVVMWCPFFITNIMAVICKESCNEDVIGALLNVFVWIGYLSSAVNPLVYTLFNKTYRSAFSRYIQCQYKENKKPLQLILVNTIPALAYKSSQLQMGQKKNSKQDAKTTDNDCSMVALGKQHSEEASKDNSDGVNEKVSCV
KiSS-1 receptor (Homo sapiens), sequence (Q969F8 whole entry, looked up): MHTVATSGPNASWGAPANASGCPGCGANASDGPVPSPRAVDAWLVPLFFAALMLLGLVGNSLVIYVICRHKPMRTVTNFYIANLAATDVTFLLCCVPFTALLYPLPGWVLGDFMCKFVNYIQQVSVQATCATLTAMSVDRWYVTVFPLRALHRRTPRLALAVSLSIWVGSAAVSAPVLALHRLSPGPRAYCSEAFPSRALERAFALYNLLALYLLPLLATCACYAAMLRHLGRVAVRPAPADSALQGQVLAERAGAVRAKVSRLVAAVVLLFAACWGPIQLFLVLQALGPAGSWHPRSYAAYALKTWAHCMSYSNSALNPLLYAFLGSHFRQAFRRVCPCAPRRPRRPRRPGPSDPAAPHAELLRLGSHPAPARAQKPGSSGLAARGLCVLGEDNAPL

O=NN1CCOCC1
inactive: Potency [1] | Potency [2] | Potency [3] | Potency [4] | Potency [5] | Potency [6] | Potency [7] | Potency [8] | Potency [9] | Potency [10] | Potency [11] | Potency [12] | Potency [13] | Potency [14] | Potency [15] | Potency [16] | Potency [17] | Potency [18] | Potency [19]

CC(=O)O
inactive: Potency [1] | Potency [2] | Potency [3] | Potency [6] | Potency [7] | Potency [8] | Potency [10] | Potency [11] | Potency [12] | Potency [13] | Potency [15] | Potency [16] | activation [17] -4.33% [at 8.39 µM] | Potency [18] | Potency [19]

CC1(C)Cc2cccc(O)c2O1
inactive: Potency [1] | Potency [20] | Potency [2] | Potency [3] | Potency [6] | Potency [8] | Potency [10] | Potency [11] | Potency [12] | Potency [13] | Potency [14] | Potency [15] | Potency [16] | Potency [18] | Potency [19]

C=CC(=O)OCC(CC)CCCC (configuration not stated)
inactive: Potency [1] | Potency [2] | Potency [3] | Potency [4] | Potency [6] | Potency [7] | Potency [8] | Potency [9] | Potency [10] | Potency [11] | Potency [12] | Potency [13] | Potency [14] | Potency [16] | Potency [17] | Potency [18] | Potency [19]

CS(=O)(=O)Cl
inactive: Potency [1] | Potency [20] | Potency [3] | Potency [4] | Potency [5] | Potency [6] | Potency [7] | Potency [8] | Potency [9] | Potency [11] | Potency [12] | Potency [13] | Potency [15] | Potency [16] | Potency [18] | Potency [19]

CC[N+](CC)(CC)CC
inactive: Potency [1] | Potency [20] | Potency [2] | Potency [6] | Potency [8] | Potency [10] | Potency [11] | Potency [12] | Potency [13] | Potency [14] | Potency [15] | Potency [16] | Potency [17] | Potency [18] | Potency [19]

[Cl-].[Cl-].[Hg+2]
active: Potency [1] 7.66 µM and 3.06 µM | Potency [20] 38.7 µM and 38.9 µM | Potency [6] 5.74 µM and 10.2 µM | Potency [7] 16.2 µM and 4.08 µM | Potency [8] 3.62 µM and 9.13 µM | Potency [11] 54.9 µM | Potency [13] 54.9 µM | Potency [16] 48.3 µM | Potency [19] 1.92 µM
inactive: Potency [3] | Potency [10] | Potency [12]

O=NN1CCCCC1
inactive: Potency [20] | Potency [2] | Potency [3] | Potency [4] | Potency [5] | Potency [6] | Potency [7] | Potency [8] | Potency [9] | Potency [10] | Potency [11] | Potency [12] | Potency [13] | Potency [14] | Potency [15] | Potency [16] | Potency [18] | Potency [19]
